# Inconclusive results are not listed. A call without a number means that no potency is given here. Activity calls are given as the source filed them. Calls come from the whole dose curve; as a rule, active = well fitted activation curve with a large enough effect; inconclusive = small, poorly fitted or top-dose-only effect; inactive = flat fitted curve, though single readings scatter.
# Test: qHTS for Inhibitors of Cell Surface uPA Generation: FP59 Counterscreen for Cherry-picked Compounds
# Details: FP59 anthrax toxin cytotoxicity counterscreen, cells; series mostly up to 115 µM
row,SMILES,Potency
1,CN(CC(=O)NCc1ccco1)CC(=O)Nc1c(Cl)cccc1Cl,inactive
2,O=C(COC(=O)/C=C/c1cccc(F)c1)Nc1ccccc1,inactive
3,Clc1ccc(-c2nc3ccccn3c2CN2CCSCC2)cc1,inactive
4,C=CCn1c(SCCN2C(=O)c3ccccc3C2=O)nc2scc(-c3ccc(F)cc3)c2c1=O,inactive
5,Cc1ccc(C(O)(COC(=O)C(C)C)COC(=O)C(C)C)c(O)c1,inactive
6,CC1CCCN(S(=O)(=O)c2cccc([N+](=O)[O-])c2)C1 (stereo not drawn),inactive
7,O=C(CN1C(=O)CSCC1=O)NCc1ccc(F)cc1,inactive
8,COC(=O)C(CCSC)NC(=O)Cn1ncc2c(=O)oc3ccccc3c21 (stereo not drawn),inactive
9,C=CCn1c(=O)c(C(=O)NCCc2ccc(Cl)cc2)c(O)c2cc(OC)c(OC)cc21,inactive
10,O=C(COc1ccc(C(=S)N2CCOCC2)cc1)N1CCOCC1,inactive
11,O=[N+]([O-])c1ccc(SCc2ccncc2)nc1,inactive
12,Cn1cnc([N+](=O)[O-])c1Sc1ccc(Br)cc1,inactive
13,COc1cccc(NC(=O)N2C3CCCC2CC(NC(C)=O)C3)c1 (stereo not drawn),inactive
14,CC(C)NCC1CCc2cc(CO)c([N+](=O)[O-])cc2N1 (stereo not drawn),inactive
15,Cc1ccc2cc(C=O)c(Cl)nc2c1,inactive
16,O=C(COc1ncnc2sccc12)Nc1cccc(S(=O)(=O)N2CCCC2)c1,inactive
17,Cc1ccnc(NC(=O)CCNS(=O)(=O)c2ccc(C)c(C)c2)c1,inactive
18,CCOC(=O)C(CC)n1cnc2c(nnn2-c2ccccc2)c1=O (stereo not drawn),inactive
19,CCn1c(SC(C)C(=O)NC2CCCC2)nc2cc(S(N)(=O)=O)ccc21 (stereo not drawn),inactive
20,Cc1ccsc1/C=C(\C#N)C(=O)NC1CCS(=O)(=O)C1 (stereo not drawn),inactive
21,CCc1nnc(NC(=O)CSc2nnnn2-c2cccc(C(C)=O)c2)s1,inactive
22,C[C@H](O)[C@@H]1C(=O)N2CCc3ccc(-c4cccc(F)c4)cc3[C@@H]2C[C@@H]1N(C)C(=O)C(C)(C)C,inactive
23,CC1CCCCN1C(=O)CSc1nc2ncccc2[nH]1 (stereo not drawn),inactive

# — PubChem BioAssay AID720517 (National Center for Advancing Translational Sciences (NCATS), 2013)
